Results: the supplement of paper PMC13380429
A number with no mark means an inactive call.

Test system: Vero E6 infected with SARS-CoV-2
Experiment: inhibition of SARS-CoV-2 cytopathic effect; higher = more antiviral protection, active = above 15
Details: 48 h

| SMILES | inhibition of SARS-CoV-2 cytopathic effect (1 nM) [%] | inhibition of SARS-CoV-2 cytopathic effect (8.33 nM) [%] | inhibition of SARS-CoV-2 cytopathic effect (100 nM) [%] | inhibition of SARS-CoV-2 cytopathic effect (833.33 nM) | inhibition of SARS-CoV-2 cytopathic effect (10000 nM) |
| --- | --- | --- | --- | --- | --- |
| Nc1ccncc1N [amifampridine] | -1.81 | -1.46 | -2.67 | -3.34% | -5.61% |
| CCCN1CCO[C@@H]2c3cc(O)ccc3OC[C@H]21 | -1.91 | -3.42 | 2.39 | -0.35% | -2.98% |
| Cc1nn(C)c2nc(NNC(=O)Nc3cc(Cl)nc(Cl)c3)cc(C(C)C)c12 | -4.74 | -3.45 | -2.8 | -1.22% | 1.05% |
| OCCCCO [1,4-butanediol] | -4.4 | -1.22 | -1.14 | 0.26% | -1.17% |
| C[C@@H]1CN(c2c(F)c(N)c3c(=O)c(C(=O)O)cn(C4CC4)c3c2F)C[C@H](C)N1 [sparfloxacin] | 2.08 | 2.09 | 0.77 | -1.72% | -2.31% |
| Oc1ccc2[nH]cc(C3=CCNCC3)c2n1 | 6.34 | 6.88 | -4.05 | -1.7% | -2.6% |
| COc1ccc(F)c(F)c1C(=O)c1cnc(NC2CCN(S(C)(=O)=O)CC2)nc1N | -1.93 | -3.14 | -5.01 | 6.41% | -11.5% |
| CO[C@H]1C[C@@H]2CC[C@@H](C)[C@@](O)(O2)C(=O)C(=O)N2CCCC[C@H]2C(=O)O[C@H]([C@H](C)C[C@@H]2CC[C@@H](O)[C@H](OC)C2)CC(=O)[C@H](C)/C=C(\C)[C@@H](O)[C@@H](OC)C(=O)[C@H](C)C[C@H](C)/C=C/C=C/C=C/1C [sirolimus] | -1.48 | -3.33 | -1.82 | -0.23% | -0.88% |
| O=C(NCCCCN1CCN(c2cccc(Cl)c2Cl)CC1)c1ccc2c(c1)Cc1ccccc1-2 | 0.39 | 2.85 | -2.31 | -1.17% | -3.44% |
| CCc1cc(C(N)=S)ccn1 [ethionamide] | -1.54 | 0.54 | -0.38 | -1.73% | 2.79% |
| Cc1cccc(C)c1NC(=O)CN1CCCC1=O [nefiracetam] | -0.7 | 0.26 | -2.77 | 1.22% | -6.8% |
| CCOc1ccc(/C=C2\NCCc3cc(OCC)c(OCC)cc32)cc1OCC [drotaverine] | 1.53 | 2.33 | -0.04 | 2.62% | 0.78% |
| COc1cc(N)cn[n+]1-c1ccccc1 [amezinium] | -1.03 | -0.58 | 0.21 | 0.15% | -1.56% |
| CC(C)(C)c1cc(C(C)(C)C)c(NC(=O)c2c[nH]c3ccccc3c2=O)cc1O [ivacaftor] | -1.65 | 1.11 | -2.96 | -10.4% | -4.71% |
| O=C1CCC[C@@H]2[C@H]3C[C@@H](CN12)[C@@H]1CCCCN1C3 [lupanine] | 2.64 | 9.38 | 5.68 | 1.8% | -0.17% |
| Clc1ccc(Nc2nnc(Cc3ccncc3)c3ccccc23)cc1 [vatalanib] | 0.19 | -1.32 | 0.29 | 3.79% | 1.06% |
| CCOc1ccccc1OC(c1ccccc1)C1CNCCO1 (stereo not given) [reboxetine] | 0.65 | 1.82 | 0.81 | -0.58% | -1.59% |
| Cc1c(C)c2c(c(C)c1OC(=O)CCC(=O)O)CC[C@@](C)(CCC[C@H](C)CCC[C@H](C)CCCC(C)C)O2 [D-alpha-tocopheryl-succinate] | -5.51 | -5.87 | -7.06 | -5.36% | -2.64% |
| C=C1CC[C@H](O)C/C1=C/C=C1\CCC[C@]2(C)[C@@H]([C@H](C)/C=C/[C@H](C)C(C)C)CC[C@@H]12 [ergocalciferol] | 0.88 | 0.86 | 0.95 | 0.55% | 0.72% |
| CC[C@H]1[C@@H]2C[C@H]3[C@@H]4N(C)c5ccccc5[C@]45C[C@@H]([C@@H]2[C@H]5O)N3[C@@H]1O [ajmaline] | -1.1 | -2.42 | 0.36 | 0.5% | -1.16% |

| SMILES | inhibition of SARS-CoV-2 cytopathic effect (1 nM) [%] | inhibition of SARS-CoV-2 cytopathic effect (8.33 nM) [%] | inhibition of SARS-CoV-2 cytopathic effect (100 nM) [%] | inhibition of SARS-CoV-2 cytopathic effect (833.33 nM) | inhibition of SARS-CoV-2 cytopathic effect (10000 nM) |
| --- | --- | --- | --- | --- | --- |
| Cn1cc(C2=C(c3ccc(Cl)cc3Cl)C(=O)NC2=O)c2ccccc21 | 2.26 | 6.22 | 4.19 | 1.47% | 20.8% (active) |
| O=C(O)CCC(=O)c1ccc(-c2ccccc2)cc1 [fenbufen] | -1.6 | 2.58 | -0.25 | -2.57% | -2.49% |
| N[C@@H](Cc1cc(CP(=O)(O)O)cc(-c2ccccc2Cl)c1)C(=O)O | 8.76 | 0.31 | 1.79 | 1.85% | 1.74% |
| [O-][n+]1cccc(CO)c1 [mepiroxol] | 0.82 | -0.73 | 2.65 | -0.59% | 2.31% |
| CC(=O)N1N=C(c2ccc(N)cc2)c2cc3c(cc2C[C@H]1C)OCO3 [talampanel] | -0.4 | 0.84 | 0.91 | 1.19% | 1.16% |
| Fc1ccc(Cl)cc1-c1nc(Nc2ccncc2)c2nccnc2n1 | -0.85 | 0.45 | -1.96 | -3.87% | -7.46% |
| CCN(CC)C(=O)N[C@H]1C=C2c3cccc4[nH]cc(c34)C[C@H]2N(C)C1 [lisuride] | -0.02 | 2.67 | 0.39 | 7.27% | -0.37% |
| CCCC[C@H](NC(C)=O)C(=O)N[C@H]1CC(=O)NCCCC[C@@H](C(=O)O)NC(=O)[C@H](Cc2c[nH]c3ccccc23)NC(=O)[C@H](CCCNC(=N)N)NC(=O)[C@@H](Cc2ccccc2)NC(=O)[C@H](Cc2c[nH]cn2)NC1=O [bremelanotide] | 1.27 | -1.82 | -0.14 | -2.33% | 0.21% |
| Cn1cc(-c2ccncc2)c(-c2ccc(OCc3ccc4ccccc4n3)cc2)n1 | -1.42 | 1.25 | 1.83 | 16% (active) | 52.4% (active) |
| C/C(=C(\CCOP(=O)(O)O)SC(=O)c1ccccc1)N(C=O)Cc1cnc(C)nc1N [benfotiamine] | 0.45 | 2.17 | 2.51 | 1.61% | 0.69% |
| c1ccc2c(c1)Sc1ccccc1N2C[C@H]1CN2CCC1CC2 [levomequitazine] | -10.3 | -6.41 | -8.62 | -7.33% | -13.9% |
| CC(C)CC(NC(=O)OCC1c2ccccc2-c2ccccc21)C(=O)O (stereo in doubt) | 1.66 | 2.4 | 2.95 | 3.51% | 0.68% |
| CCCCCCCC/C=C/C(=O)O [trans-2-undecenoic-acid] | 0.16 | -0.12 | 1.42 | 1.97% | 1.5% |
| O=C(/C=C\n1cnc(-c2cc(C(F)(F)F)cc(C(F)(F)F)c2)n1)NNc1cnccn1 [selinexor] | -0.07 | -3.07 | -7.87 | -8.61% | -8.85% |
| NNc1nncc2ccccc12 [hydralazine] | 0.09 | 0.28 | -1.28 | -0.12% | 0.87% |
| CN(C)CCOC(c1ccccc1)c1ccccc1.Cn1c(=O)c2[nH]c(Cl)nc2n(C)c1=O [dimenhydrinate] | 1.11 | -2 | 0.95 | 0.58% | 0.68% |
| O=C1CC2(CCCC2)CC(=O)N1CCNC[C@H]1COc2ccccc2O1 | -0.99 | -2.08 | -0.87 | 0.95% | -2.14% |
| C[C@@H](NCc1cc(Br)cc2nc(O)c(O)nc12)P(=O)(O)O | -0.47 | 3.65 | -0.39 | -1.72% | -3.97% |
| COCC[n+]1c2c(n(Cc3cnccn3)c1C)C(=O)c1ccccc1C2=O | 0.33 | 4.83 | 2.74 | -2.2% | -9.2% |
